Screens deposited in PubChem by National Center for Advancing Translational Sciences (NCATS).
IDH1 R132H inh: blocks human mutant IDH1 R132H enzyme; IDH1-R132H enzyme, NADPH consumption, diaphorase/resazurin fluorescence; AID 602179; 0.093% of 390,000 active; O75874; Potency, µM (doses to about 76.6 µM), most hits filed as inhibitors; note: nearly all actives have a fitted effect of over 65% in size
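IDH1-R132H (0.5 ug/mL) preincubated 30 min with compound, then NADPH (0.016 mM) and alpha-KG (2 mM) added; 80 min at RT, pH 7.5. Remaining NADPH coupled via diaphorase/resazurin to fluorescence (540/590 nm); concentration-response curves normalized to no-enzyme control.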
Coupling enz: counter-screen for Giardia aldolase inhibitors: coupling enzyme system; coupling enzyme system counterscreen, AmpLite Red fluorescence; activity change, negative = inhibition, % at 58.2 µM, hits read low; 0.67% of 290,000 active; AID 2472; in the data active = activity change below about -30%
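Fluorescence at 525 nm excitation and 598 nm emission measured inhibition of the coupled detection system without aldolase. Compounds (at 57.5 uM final) were preincubated 10 min at room temperature with coupling enzyme reagent before a 20 min substrate/AmpLite Red step.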
TrxR1 inh: rat TrxR1 inhibition; AID 588453; Potency, µM (top dose mostly 114 µM), most hits filed as inhibitors; 1% of 390,000 active; O89049; recombinant rTrxR1, NADPH fluorescence consumption, selenite substrate; note: nearly all actives have a fitted effect of over 65% in size
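Rat TrxR1 (90 nM in the dispensed reagent) was pre-reduced with 400 uM NADPH for 5 min at room temperature, then incubated with compound for 15 min. After 400 uM selenite was added, NADPH fluorescence (Ex 340/Em 450 nm) was followed for 8 min.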
TrxR1 substrate: is turned over as a substrate by rat TrxR1. O89049. purified TrxR1 substrate turnover, NADPH consumption readout. Potency, µM (highest dose often 114 µM). 0.01% of 390,000 active. AID 588456; note: nearly all actives have a fitted effect of over 50% in size
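Rat TrxR1, dispensed at 90 nM, was prereduced with 400 uM NADPH (final) for 5 min at ~22 deg C, then incubated with compound 15 min before 400 uM selenite. A first-read NADPH fluorescence drop versus no-compound background flagged substrates.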
Eya2 inh: Eya2 (human) phosphatase inhibition. Potency, µM (titrated, usually from 76.9 µM), actives largely listed as inhibitors. 0.006% of 330,000 active. O00167. recombinant Eya2, OMFP fluorescence dephosphorylation (OMFP is methylfluorescein phosphate)
Target sequence (O00167 whole entry, looked up): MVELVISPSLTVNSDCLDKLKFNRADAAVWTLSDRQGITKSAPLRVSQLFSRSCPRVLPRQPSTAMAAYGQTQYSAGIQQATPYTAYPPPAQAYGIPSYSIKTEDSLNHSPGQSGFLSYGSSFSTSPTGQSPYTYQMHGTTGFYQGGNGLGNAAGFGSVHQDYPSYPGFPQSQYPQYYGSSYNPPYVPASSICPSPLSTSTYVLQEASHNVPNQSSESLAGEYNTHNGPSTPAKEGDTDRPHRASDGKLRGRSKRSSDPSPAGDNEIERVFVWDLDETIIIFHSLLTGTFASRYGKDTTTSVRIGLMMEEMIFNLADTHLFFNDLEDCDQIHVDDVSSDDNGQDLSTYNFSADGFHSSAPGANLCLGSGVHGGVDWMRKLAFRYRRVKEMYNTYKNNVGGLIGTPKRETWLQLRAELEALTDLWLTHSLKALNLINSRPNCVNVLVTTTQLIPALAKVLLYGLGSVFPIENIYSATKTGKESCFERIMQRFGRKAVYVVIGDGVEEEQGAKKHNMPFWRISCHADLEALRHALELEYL
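Eya2 protein (added as 0.2 uM solution) was preincubated with compound for 10 min at ambient temperature in 50 mM HEPES pH 7.5, 50 mM NaCl, 5 uM MgCl2, 0.05% BSA, 1 mM DTT. OMFP (added at 50 uM) then reacted 10 min; fluorescence read at 485/525 nm.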
Hits are given with their value; i = inactive; ? = inconclusive; nt = no result shown; ! = not active in a repeat; [ ] = remark or other dose. Hits are enriched below; roughly 1.5% of the tested compounds scored in any of these assays. Unless noted, calls come from the whole dose curve; as a rule, active = well fitted curve in the direction sought with a large enough effect; inconclusive = small, poorly fitted or top-dose-only effect, or another doubt; inactive = no such curve, though single readings can be large; an effect the other way counts as inactive or inconclusive.

SMILES | IDH1 R132H inh | Coupling enz | TrxR1 inh | TrxR1 substrate | Eya2 inh
Cc1ccc(S(=O)(=O)NC2OC(=O)C(Cl)=C2Cl)cc1 (centres undefined) | i | i | 10µM | i | i
CN(C(=O)COC(=O)c1nc(Cl)c(Cl)c(Cl)c1Cl)C1CCS(=O)(=O)C1 (centres undefined) | i | i | 14.1µM | i | i
CCN(CC)c1ccc2c(c1)oc(=O)c1c(Cl)cc(=O)oc12 | ? | i | 35.5µM | i | i
Cc1cccc[n+]1CCCCCCCCCC[n+]1ccccc1C | i | i | i | i | i
COC1=CC(=O)C(O)=C/C1=C\C=C\c1ccccc1 | nt | i | nt | nt | nt
COC(=O)c1ccc(C(=O)Nc2ccc(N)cc2N)cc1 | i | -34 | i | i | i
COc1ccc(/C=C(\C)C(=O)NO)cc1 | nt | nt | i | i | nt
COc1ccc(C(=O)/C=C/c2cc(C(=O)O)cc3c2OCOC3)c(O)c1 | i | i | ? | i | i
COc1ccccc1Nc1ncc(C(=O)N2CCC(C(N)=O)CC2)c2ccccc12 | i | -34 | i | i | i
CC[n+]1ccc(C[n+]2ccccc2)c2ccccc21 | i | -32 | ? | i | i
Cc1ccc(NC2=CC(=O)c3sc(C)nc3C2=O)cc1 | nt | i | nt | nt | nt
COc1ccc(C2NC(=O)NC(O)(C(F)(F)F)C2C(=O)c2ccccc2)cc1OC (centres undefined) | i | i | 28.2µM | i | i
COc1ccc(C(=O)CCN2CCN(c3ccccc3F)CC2)cc1 | i | i | 1.6µM | i | i
N#Cc1c(N)oc(-c2ccc3c(c2)OCO3)c1-c1ccc2c(c1)OCO2 | i | -38.3 | i | i | i
Cc1nc2ccccc2n2c(O)c(CC(=O)O)cc12 | i | i | 35µM | i | i
CC(/C=N/NC(=O)Cc1cccn1C)=C\c1ccccc1 | i | i | 50µM | i | i
COc1cccc2cc(C(=O)C3=C(O)C(=O)N(CCN4CCOCC4)C3c3ccc(C)o3)oc12 (centres undefined) | i | i | 79µM | i | i
COc1ccccc1-c1cc(C(F)(F)F)nc(S(=O)(=O)CCCC(=O)Nc2cc(OC)c(OC)c(OC)c2)n1 | i | nt | 22µM | i | nt
Cc1ccc(-c2nn(-c3ccccc3)cc2C2SCC(=O)N2Cc2ccccc2)o1 (centres undefined) | i | i | 56µM | i | i
O=c1c2nc(Br)n([C@@H]3O[C@@H]4CO[P@@](O)(=S)O[C@H]4[C@H]3O)c2nc2[nH]c(-c3ccccc3)cn12 | nt | i | nt | nt | nt
C=CCNc1oc(-c2ccc(-c3ccccc3)cc2)nc1C#N | nt | nt | 14µM | i | i
S=C(NCCCc1cnc[nH]1)NCCCN(CCc1ccccc1)c1ccc(Br)cn1 | nt | nt | i | i | nt
O=C(C[n+]1ccccc1)c1ccc(O)c(O)c1 | nt | nt | i | i | nt
CCOC(=O)N1CCC(Nc2cccc(SC)c2)CC1 | i | -44 | i | i | i
COc1cc(C2c3c(n[nH]c3C)C(=O)N2c2ccc(C)cc2)ccc1O (centres undefined) | i | i | 32µM | i | i
SMILES | IDH1 R132H inh | Coupling enz | TrxR1 inh | TrxR1 substrate | Eya2 inh
O=C(N/N=C/c1ccc(-c2ccc([N+](=O)[O-])cc2)o1)[C@H]1C[C@@H]1c1ccccc1 | i | i | i | i | i
CCN(C(=O)CSc1nnc(-c2cc(OC)c(OC)c(OC)c2)o1)c1ccccc1 | i | nt | 45µM | i | nt
Cc1nc(SCC(=O)N(C)Cc2ccco2)c2c(C)c(C)sc2n1 | i | i | 22µM | i | i
O=c1[nH]c(/C=C/c2ccccc2Cl)c([N+](=O)[O-])c(=O)[nH]1 | i | i | i | i | i
C=Cc1c(C)c2cc3[nH]c(cc4nc(cc5nc(cc1[nH]2)C(C)=C5CCC(=O)O)C(CCC(=O)O)=C4C)c(C)c3C=C | ? | i | 5.3µM! | i | i
CCOc1ccc(CC(=O)C2C(=O)CCCC2=O)cc1OCC | i | i | 28µM | i | i
C/C=C(/C)C(=O)Nc1cccc(C2=NOC3(C2)C[C@H](C(N)=O)N(C(=O)Cc2ccc([N+](=O)[O-])cc2)C3)c1 (some centres undefined) | i | i | i | i | i
Cc1ccc(C2Nc3cccc4cccc(c34)N2)s1 | i | i | 22µM | i | i
